The entries come from a sample that favours hits as a whole.
Hsp90 Hop PPI: changes Hsp90-Hop TPR2A binding signal, up or down | AlphaScreen TPR2A-His6 binding biotin-Hsp90 C-terminal peptide | Potency, µM (top dose mostly 57 µM), for inactives: top-dose activity change, negative = inhibition | 71,000 compounds, 0.44% hits | AID 595; active = well fitted curve in either direction with a large enough effect; inconclusive = small, poorly fitted or top-dose-only effect, or another doubt; also: potency is read from the fitted curve at half-maximal effect; % is scaled to controls: 0 for no effect and ±100 for the full control effect
FLuc inh: firefly luciferase inhibition | purified firefly luciferase, luminescence, 8 min | AID 411 | 72,000 compounds, 2.2% hits | Potency, µM (doses to about 57.1 µM), without a hit: at the highest dose activity change, negative = inhibition, actives largely listed as inhibitors; also: potency is read from the fitted curve at half-maximal effect; % is scaled to controls: 0 for no effect and ±100 for the full control effect; nearly all actives have a fitted effect of over 40% in size
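qHTS concentration-response profiling: light output of P. pyralis luciferase with luciferin and 10 uM ATP, imidazole buffer pH 7.2. Read by luminescence after 8-min room-temperature incubation.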
p53ts 39C tox: kills p53ts cells at the nonpermissive temperature. 130,000 compounds, 1.5% hits. H1299-p53A138V viability at 39C, ATP luminescence, 24 h. AID 902. Potency, µM (highest dose often 46.1 µM), for inactives: at the top dose activity change, negative = cell killing, actives largely listed as cytotoxic; also: potency is read from the fitted curve at half-maximal effect; % is scaled to controls: 0 for no effect and ±100 for the full control effect; nearly all actives have a fitted effect of over 55% in size
IMPase cell inh: IMPase inhibition in cells | CHO-M1 cells, IP1 accumulation, HTRF TR-FRET ratio | inhibition (IP1 accumulation), % at 46.1 µM | 120,000 tested, under 10 active; active = well fitted curve in the direction sought with a large enough effect in the signal ratio, not every such curve was filed as active; inconclusive = small, poorly fitted or top-dose-only effect, or a change in a side signal; inactive = no such curve, though single readings can be large or run the other way; the % refers to the signal ratio;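 also: cells stimulated with carbachol in lithium chloride buffer; plate controls were DMSO basal wells for no effect and reference inhibitor wells for full effect; higher means more IMPase inhibition seen as more IP1 and lower FRET ratio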
Target sequence (P97697 whole entry, looked up): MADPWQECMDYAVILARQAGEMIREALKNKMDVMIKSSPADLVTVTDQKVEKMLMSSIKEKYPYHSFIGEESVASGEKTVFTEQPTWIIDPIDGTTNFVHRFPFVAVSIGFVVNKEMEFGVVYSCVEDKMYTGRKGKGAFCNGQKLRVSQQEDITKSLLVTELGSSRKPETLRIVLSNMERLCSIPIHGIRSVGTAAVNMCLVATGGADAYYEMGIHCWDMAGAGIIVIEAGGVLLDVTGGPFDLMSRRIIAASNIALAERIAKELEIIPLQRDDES
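Carbachol-driven Gq signalling in CHO-M1 cells (2000/well) generates IP1. Compounds that block IMPase raise IP1 and so reduce the FRET signal from Eu-anti-IP1 and d2-IP1 after a 10 min room-temperature lysis.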
IkB signaling: IkB pathway inhibition in ABC-DLBCL cells | AID 445 | Potency, µM (doses to about 57.1 µM), without a hit: top-dose IkBa stabilization activation | ABC-DLBCL IkBa-CBG/CBR dual luciferase ratio, 4 h; response scale: scaled: untreated 0%, proteasome inhibitor 100% | 110,000 compounds, 0.04% hits; active = well fitted curve in the direction sought with a large enough effect in the signal ratio, not every such curve was filed as active; inconclusive = small, poorly fitted or top-dose-only effect, or a change in a side signal; the % refers to the signal ratio;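 also: potency is read from the fitted curve at half-maximal effect; the direction sought is a rising ratio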
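Luminescence ratio of IκBα-fused green versus native red beetle luciferase in OCI-Ly3 cells, 4 h post-doxycycline with compound; red signal alone, scaled from basal (0%) to zero light (-100%), flagged nonspecific or cytotoxic effects.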
p53ts 32C kill: cytotoxicity in p53ts cells at permissive temperature; Potency, µM (titrated, usually from 46.1 µM), without a hit: top-dose activity change, negative = cytotoxicity, actives largely listed as cytotoxic; H1299-p53A138V at 32C, ATP luminescence viability, 24 h; 130,000 compounds, 0.93% hits;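 also: potency is read from the fitted curve at half-maximal effect; 0% = DMSO and -100% = full killing by reference compound; nearly all actives have a fitted effect of over 55% in size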
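Cells: H1299 p53ts (A138V), 600/well, pre-incubated 16–30 h at 37C. Cpd up to 46 uM, 24 h, 32C. Readout: ATPlite luminescence, 20 min RT. Normalization: DMSO vs tamoxifen 100 uM. AC50 by Hill equation.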
Active calls of the source: *; ? = inconclusive; / = not tested or not shown; [ ] = another dose, or the depositor's remark. Unless noted, calls follow the shape of the dose curve; as a rule, active = well fitted curve in the direction sought with a large enough effect; inconclusive = small, poorly fitted or top-dose-only effect, or another doubt; inactive = no such curve, though single readings can be large; an effect the other way counts as inactive or inconclusive.

SMILES | Hsp90 Hop PPI | FLuc inh | p53ts 39C tox | IMPase cell inh | IkB signaling | p53ts 32C kill
Nc1ccc2nc(-c3ccc(Cl)cc3)[nH]c2c1 | ? | 4µM* | 10µM* | -19 | ? | 13µM*
Nc1ccc(-c2nc3c(Cl)c(N)ccc3[nH]2)cc1 | -11% | 16µM* | ? | -4 | 4% | ?
CCOc1ccc(-c2nc(-c3cccnc3)no2)cc1 | / | / | ? | -1 | / | ?
COc1cccc(N2CC(NC(=O)CCCc3ccccc3)CC2=O)c1 (stereo not given) | / | / | -11% | / | -1% | -1%
O=C1c2ccccc2C(=O)N1Cc1ccco1 | -2% | 1% | 3% | -3 | 0% | -1%
CCCn1c(NCc2cccc(OC)c2O)nc2ccccc21 | -7% | -4% | -9% | ? | 5% | -12%
Cc1ccc(Cl)cc1Nc1nn2c(=O)c3ccc(C(=O)NCc4ccc(F)cc4)cc3nc2s1 | / | / | 13µM* | / | ? | 1%
C/C=C\C1=C(CO)C(=O)[C@@H]2OC2C1=O (stereo not given in full) | / | 0%[11.4 µM] | 8%[9.22 µM] | / | / | -3%[9.22 µM]
O=C(Nc1nnc(CCN2CCOCC2)s1)C1CCCCC1 | -10% | 13µM* | 7% | -13 | 2% | 7%
NC(=S)NCCC[C@@H](N)C(=O)O | -6% | -5% | 5% | 9 | 2% | 6%
COc1ccc(/C=N/n2cnnc2SCCO)cc1OC | / | / | -13% | -3 | / | -26%
O=C(Nc1ccc(F)cc1C(F)(F)F)C1CCN(c2ncccn2)CC1 | / | / | 3% | / | -1% | -3%
COc1ccc2[nH]c3nc(SC(C)C)nnc3c2c1 | 0% | 1.6µM* | 10µM* | 3 | ? | 16µM*
O=[N+]([O-])c1ccc2c(N=Nc3ccc4ccccc4c3O)c(O)cc(S(=O)(=O)O)c2c1 | ? | -16%[11.4 µM] | -12%[9.22 µM] | / | 3%[11.4 µM] | -6%[9.22 µM]
O=C(Nc1cc2c(cc1C(=O)c1ccccc1)OCCO2)c1ccc(Br)cc1 | / | / | 20µM* | 6 | 6% | -6%
O=C(Cn1ncc2c3ccccc3n(Cc3ccccc3)c2c1=O)NCCc1ccc(Cl)cc1 | / | / | 13µM* | / | 0% | -11%
Nc1c(C(=O)Nc2ccccc2)nnn1Cc1ccc(F)cc1Cl | / | / | ? | / | -2% | -6%
Cc1cccc(-c2c3c(=O)n(C)c(=O)n(C)c3cn2-c2cc(N)c(Cl)cc2Cl)c1 | / | / | 14% | / | ? | 34%
Cc1csc(NC(=O)Nc2cccc(Cl)c2)n1 | -4% | 7.9µM* | -8% | 14 | 12% | -17%
CC1CCN(CCCNC(=O)c2cc(Sc3ccc(F)cc3)nc3ccccc23)CC1 | / | / | -30% | / | 1% | -4%
COc1ccc(/C=N/c2nc3ccccc3n2C)cc1OC | -1% | 20µM* | 2% | -1 | -1% | 2%
CC(C)c1nn2c(=O)cc(COC(=O)c3cccc(NC(=O)CCc4ccccc4)c3)nc2s1 | / | / | -11% | / | ? | ?
COc1ccccc1C(=O)Nc1c(C(=O)N(CCN(C)C)Cc2ccco2)oc2ccccc12 | / | / | 20µM* | / | ? | 19%
Cc1cc(Nc2cccc(C(F)(F)F)c2)nc2ccc(NC(=O)c3cccnc3)cc12 | / | / | / | / | / | 13µM*
CC(C)C(=O)Nc1ccc(NC(=O)c2ccccn2)cn1 | -2% | 13µM* | 13µM* | 6 | 1% | 7.9µM*
SMILES | Hsp90 Hop PPI | FLuc inh | p53ts 39C tox | IMPase cell inh | IkB signaling | p53ts 32C kill
Cc1ccc(Cn2c(=O)n(CCCCC(=O)NCCc3ccc(Cl)cc3)c(=O)c3ccccc32)cc1 | / | / | ? | / | ? | -25%
CC1Cc2cc(S(=O)(=O)N(C)c3ccc(Br)cc3)ccc2N1C(=O)C1CC1 (stereo not given) | / | / | 2% | / | 0% | 9%
Cc1ccc(CSc2nc3cccnc3n2Cc2nc(-c3ccccc3F)oc2C)cc1 | / | / | / | / | / | -18%
O=C(COC(=O)c1cc2ccccc2o1)c1ccccc1 | 5%[11 µM] | 13µM* | 13% | 5 | ? | -3%
Cc1ccccc1-c1ccc(C=Nc2c(C)n(C)n(-c3ccccc3)c2=O)o1 | ? | 16µM* | -15% | -26 | 0% | 5%
COc1ccc(-c2nc(C#N)c(NCCc3ccccc3)o2)cc1OC | -8% | 13µM* | -26% | -7 | ? | -17%
CCC(C)C(=O)N1CCc2cc(-c3csc(N)n3)ccc21 (stereo not given) | -4% | 10µM* | 13µM* | -3 | -2% | 10µM*
Nc1c(C(=O)NCc2ccccc2)nnn1Cc1cccc(Br)c1 | / | / | ? | / | -1% | 7%
CC1(C)Cc2nc3sc4c(SCC(=O)NCc5ccco5)ncnc4c3cc2CO1 | -5% | 5µM* | ? | 12 | 1% | ?
Cc1cc(C)n(-c2nc3ccccc3nc2Nc2ccc(N(C)C)cc2)n1 | / | / | -2% | 6 | 11% | 16%
CCOc1ccc(CNCc2c(C(=O)O)c(C)n(Cc3ccc(C)cc3)c2C)cc1 | / | / | -6% | / | ? | 6%
COc1cccc(NS(=O)(=O)c2cn(C)c(=O)n(C)c2=O)c1 | -6% | 2% | 13µM* | 8 | 4% | 7.9µM*
Cc1ccc(NC(=O)CCc2c(C)nn(-c3ccc(N4CCCCC4)nn3)c2C)cc1F | / | / | 13µM* | / | ? | ?
Cc1ccc(-n2nnnc2CNC(=O)c2ccc(F)cc2)cc1C | / | / | 1% | / | 0% | 0%
Cn1c(-c2ccc3ccccc3n2)nc2cnccc21 | -3% | 13µM* | ? | 5 | 0% | ?
O=C(O)CCn1nnc(-c2cccs2)n1 | -3% | 5% | 3% | -18 | -5% | 2%
c1cc2c(cc1C1CCCCC1)c1c3n2CCCNC3CCC1 (stereo not given) | / | / | ? | 3 | / | ?
COC(=O)Cc1cc(=O)[nH]c(Nc2nc3ccccc3o2)n1 | -7%[11 µM] | 16µM* | 4% | 9 | ? | -21%
CCCN1C=CC(=C2C(=O)c3ccccc3C2=O)C=C1 | -7% | 0.16µM* | 0.32µM* | 10 | ? | 0.2µM*
Brc1ccc(-c2csc(N3CCc4ccccc4C3)n2)cc1 | / | / | / | -2 | / | /
Cc1ccc(-c2nc3ccccc3[nH]2)s1 | -5% | 5µM* | 13µM* | 0 | ? | 13µM*
Cc1ccc(C(=O)N2c3nc(-c4ccco4)nn3C3(CCCCC3)[C@@H]3CCCC[C@@H]32)cc1 | / | / | 7% | / | ? | 3%
COc1ccc(-c2onc(C)c2C)cc1S(=O)(=O)Nc1cc(Cl)ccc1C | / | / | -26% | / | 0% | -2%
COc1ccc(NC(=O)Nc2cccc(C)n2)cc1 | -7%[2.3 µM] | 16µM* | -21% | 2 | 0% | -29%
CCC(Sc1nncn2c1cc1oc(C)cc12)C(=O)Nc1ccc(F)cc1 (stereo not given) | / | / | 20µM* | / | ? | -24%
O=C(Nc1ccc2c(c1)C(=O)N(CC1CCCO1)C2=O)c1ccc(Cl)c(Cl)c1 (stereo not given) | / | / | / | 12 | / | /

Screens (PubChem BioAssay)
